The supplement of paper PMC6992640
± gives the standard deviation of the averaged measurements.

How the values were obtained:
Test in all cases: cell viability (% of vehicle); higher = less cytotoxic
Details in all cases: 10 µM; 72 h
HCI01 = test system: HCI01 (cells of a triple-negative basal-like breast cancer xenograft)
HCI03 = test system: HCI03 (cells of an ER-positive luminal breast cancer xenograft)
HCI09 = test system: HCI09 (cells of a triple-negative luminal androgen receptor type breast cancer xenograft)
HCI11 = test system: HCI11 (cells of an ER-positive luminal breast cancer xenograft)
HCI13 = test system: HCI13 (cells of an ER-positive luminal breast cancer xenograft)
HCI16 = test system: HCI16 (cells of a triple-negative basal-like breast cancer xenograft)
UCD52 = test system: UCD52 (cells of a triple-negative basal-like breast cancer xenograft)
WHIM2 = test system: WHIM2 (cells of a triple-negative basal-like breast cancer xenograft)
WHIM30 = test system: WHIM30 (cells of a triple-negative basal-like breast cancer xenograft)
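Further: PDX cells carrying CMV promoter-driven luciferase, viability read as total photon flux per second by IVIS imaging following D-luciferin, vehicle control 0.1% DMSO.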

Work on `CN(C)CCC(c1ccc(Br)cc1)c1ccccn1.O=C(O)C=CC(=O)O` (stereo not drawn) [Brompheniramine hydrogen maleate] yielded a cell viability (HCI01) of 119 ± 19, a cell viability (HCI03) of 117 and a cell viability (HCI09) of 103 ± 1.9. For the same molecule, the cell viability (HCI11) was 99.5, the cell viability (HCI13) was 142 ± 4.6 and the cell viability (HCI16) was 118. For the same molecule, the cell viability (UCD52) was 74.9 ± 2.3, the cell viability (WHIM2) was 97.9 ± 3.3 and the cell viability (WHIM30) was 113.4 ± 1.1.

In the case of `CN(C)CCOC(c1ccccc1)c1ccccc1.Cl` [Diphenhydramine HCl], the cell viability (HCI01) is reported as 109 ± 18, the cell viability (HCI03) is reported as 123 and the cell viability (HCI09) is reported as 87 ± 2.5. The cell viability (HCI11) was 90.8, the cell viability (HCI13) was 74 ± 3.2 and the cell viability (HCI16) was 118. For the same molecule, the cell viability (UCD52) was 84.2 ± 6.5, the cell viability (WHIM2) was 107 ± 32 and the cell viability (WHIM30) was 116 ± 28.

Molecule `CSc1nc2cc(Oc3cccc(Cl)c3Cl)c(Cl)cc2[nH]1` [Triclabendazole] has a cell viability (HCI01) of 99.7 ± 4.9, a cell viability (HCI03) of 108 and a cell viability (HCI09) of 83 ± 23. For the same molecule, the cell viability (HCI11) was 97.1, the cell viability (HCI13) was 47.9 ± 7.4 and the cell viability (HCI16) was 127. It also gave a cell viability (UCD52) of 89.2 ± 6.4, a cell viability (WHIM2) of 124 ± 34 and a cell viability (WHIM30) of 134 ± 14.

Work on `CN1CC(=O)N2[C@H](c3ccc4c(c3)OCO4)c3[nH]c4ccccc4c3C[C@@H]2C1=O` [Tadalafil] yielded a cell viability (HCI01) of 108 ± 1.5, a cell viability (HCI03) of 150 and a cell viability (HCI09) of 90 ± 22. For the same molecule, the cell viability (HCI11) was 141, the cell viability (HCI13) was 95.7 ± 3.2 and the cell viability (HCI16) was 88.4. The cell viability (UCD52) was 96.7 ± 12, the cell viability (WHIM2) was 112 ± 3 and the cell viability (WHIM30) was 105 ± 16.

Molecule `COc1cc2nc(N3CCN(C(=O)C4COc5ccccc5O4)CC3)nc(N)c2cc1OC.CS(=O)(=O)O` (stereo not drawn) [Doxazosin Mesylate] has a cell viability (HCI01) of 116.9 ± 0.43, a cell viability (HCI03) of 94.7 and a cell viability (HCI09) of 73.2 ± 34. It also gave a cell viability (HCI11) of 83.3, a cell viability (HCI13) of 103 ± 15 and a cell viability (HCI16) of 123. For the same molecule, the cell viability (UCD52) was 92.4 ± 14, the cell viability (WHIM2) was 62.6 ± 10 and the cell viability (WHIM30) was 117 ± 13.

`O=C(O)C1=COC(OC2OC(CO)C(O)C(O)C2O)C2C(CO)=CCC12` (stereo not drawn) [Geniposidic acid] showed a cell viability (HCI01) of 99.5 ± 9.7, a cell viability (HCI03) of 150 and a cell viability (HCI09) of 93.7 ± 17. The cell viability (HCI11) was 95.6, the cell viability (HCI13) was 107 ± 12 and the cell viability (HCI16) was 110. It also gave a cell viability (UCD52) of 99.8 ± 10, a cell viability (WHIM2) of 94.3 ± 6 and a cell viability (WHIM30) of 143.2 ± 0.61.

`COc1cc2nc(N3CCN(C(=O)c4ccco4)CC3)nc(N)c2cc1OC.Cl` [Prazosin HCl] showed a cell viability (HCI01) of 152 ± 2.9, a cell viability (HCI03) of 129 and a cell viability (HCI09) of 36.9 ± 1.6. It also gave a cell viability (HCI11) of 131, a cell viability (HCI13) of 108 ± 16 and a cell viability (HCI16) of 156. The cell viability (UCD52) was 140 ± 7.2, the cell viability (WHIM2) was 52.5 ± 4.7 and the cell viability (WHIM30) was 114 ± 1.7.
